Screening data: PubChem, The Scripps Research Institute Molecular Screening Center
Most compounds without a hit are left out; they make up all but 4.5% or so of the library.
hcDAF12 agonist – H. contortus DAF-12 activation, primary screen; HEK293 hcDAF-12 lit1-tk-luc reporter, luminescence; 0% DMSO, 100% Δ7-dafachronic acid; 370,000 tested, 1.4% active; activation, % at 6.8 µM; AID 652067;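 active = activation above the mean of all tested compounds plus 3 SD, cut at about 5.5% in these data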
DAX1 inh-1 – inhibits human nuclear receptor DAX1 | 340,000 tested, 0.99% active | HEK293 Gal4-DAX1 luciferase reporter, luminescence | P51843 | inhibition, % at 6.75 µM | AID 504766;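 active = inhibition above the mean over all tested compounds plus 3 SD, cut at about 4.2% in these data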;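 also: inhibition shows as a rise in luminescence from relieved DAX1 repression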
GAA850 FXN act – increases GAA850 frataxin promoter reporter activity. HEK293 lucGAA850 FXN promoter luciferase reporter, 24 h; percent of 10 µM SAHA response. activation, % at 6 µM. 360,000 tested, 0.56% active. AID 540364;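 active = activation above the average of all compounds screened plus 3 SD, cutoff fixed separately per campaign, cut at about 7.5% in these data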
ssDAF-12 act – activators of S. stercoralis DAF-12 nuclear receptor; HEK293 ssDAF-12/GRIP1 lit1-tk-luc reporter, luminescence; % of 3 µM dafachronic acid response; activation, % at 6.8 µM; 370,000 tested, 1% active; AID 652126;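 active = activation above the mean over all tested compounds plus 3 SD, cut at about 0.9% in these data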
hgDAF12 agonist – hgDAF-12 agonism, primary luciferase screen. 370,000 tested, 1.8% active. HEK293 GAL4-hgDAF12 UAS-luciferase reporter, agonist luminescence; normalized to butyrate control. activation, % at 6.8 µM;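 active = activation above a cutoff set at the mean of all screened compounds plus 3 SD, cut at about 10% in these data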
DAX1 inh-2 – blocks DAX1 repression of SF-1 activated StAR promoter. 370,000 tested, 1.1% active. inhibition, % at 6.8 µM. HEK293T StAR-luciferase reporter, SF-1/DAX-1 repression relief;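 active = inhibition above the mean over all tested compounds plus 3 SD, cut at about 3.6% in these data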;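 also: higher inhibition means more luminescence from relief of DAX-1 repression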
DAX1 inh confirm – NR0B1 (human) inhibition, confirmation; AID 652134; shares compounds with DAX1 inh-2; inhibition, % at 6.8 µM; 2,400 tested, 87% active; HEK293T StAR-promoter luciferase reporter, SF-1/DAX-1 repression;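 active = inhibition above the average of every tested compound plus 3 SD, cut at about 3.8% in these data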;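 also: active compounds raise luminescence by relieving repression of the StAR reporter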
Target sequence (P51843 whole entry, looked up): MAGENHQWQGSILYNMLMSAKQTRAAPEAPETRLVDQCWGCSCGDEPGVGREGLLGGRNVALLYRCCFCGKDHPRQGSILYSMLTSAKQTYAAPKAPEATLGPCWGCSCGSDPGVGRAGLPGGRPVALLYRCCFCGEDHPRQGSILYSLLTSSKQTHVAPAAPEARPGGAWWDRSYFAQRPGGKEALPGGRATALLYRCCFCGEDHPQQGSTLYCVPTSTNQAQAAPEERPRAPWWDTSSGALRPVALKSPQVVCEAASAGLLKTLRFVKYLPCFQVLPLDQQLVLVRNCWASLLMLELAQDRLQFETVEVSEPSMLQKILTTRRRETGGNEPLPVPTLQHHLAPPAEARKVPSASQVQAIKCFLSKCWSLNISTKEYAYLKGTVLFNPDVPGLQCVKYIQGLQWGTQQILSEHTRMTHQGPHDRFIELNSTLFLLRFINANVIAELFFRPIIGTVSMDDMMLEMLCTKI
SF1 AF2mut Luc – counter-screen for DAX1 inhibitors: nonselective inhibitors with SF-1 AF2 mutant; shares compounds with DAX1 inh-2; HEK293 StAR-luciferase, luminescence; inhibition, % at 6.8 µM; 2,400 tested, 78% active;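 active = inhibition above the mean of all tested compounds plus 3 SD, cut at about 3% in these data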
LXRb hcDAF ctr – counter-screen for hcDAF-12 agonists: agonists of human LXR-beta; HEK293 Gal4-LXR tk-luc reporter, luminescence, 24 h; normalized: DMSO 0%, positive control 100%; 3,400 tested, under 10 active; AID 743027; shares compounds with hcDAF12 agonist; activation, % at 6.8 µM;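 active = mean percent activation of the reporter above a cutoff set as the average over tested compounds plus their standard deviation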
hcDAF12 ag – hcDAF-12 agonism, confirmation assay. shares compounds with hcDAF12 agonist. HEK293 hcDAF-12 lit1-tk-luc reporter, luminescence; % of Δ7-dafachronic acid response. activation, % at 6.8 µM. 3,400 tested, 61% active;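 active = mean activation across triplicate tests above the threshold derived from the earlier primary screen, cut at about 5.5% in these data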
hgDAF12 conf – confirmation of H. glycines DAF-12 agonists | HEK293 GAL4-hgDAF12 luciferase reporter, agonist mode; percent of butyrate response | activation, % at 6.8 µM | 3,300 tested, 80% active | shares compounds with hgDAF12 agonist;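 active = mean activation over triplicate wells above the hit cutoff derived from the earlier primary screen, cut at about 11% in these data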
LXR ag 2 – activates human LXR-beta, counter-screen for DAF-12 agonists. 3,300 tested, under 10 active. shares compounds with hgDAF12 agonist. activation, % at 6.8 µM. HEK293 Gal4-LXR luciferase reporter, 24 h. AID 743051;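 active = mean activation of the triplicate above a set limit carried over from the primary screen, none filed active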
Of the large screens only hits and unclear results are named; the others gave an inactive call (follow-up assays come after a bar, where shown).

CN(Cc1ccccc1)S(=O)(=O)c1cccc(C(=O)OCc2ccccc2Cl)c1	none (no result: DAX1 inh-1, GAA850 FXN act)
CC1(C)CC(=O)C2=C(C1)OC(N)=C(C#N)[C@@]21C(=O)N(CC(N)=O)c2ccccc21	none
O=C(CCc1ccccc1)N[C@H]1[C@H](OC(=O)c2ccco2)CCC[C@@]12C(=O)N(Cc1ccccc1)c1ccccc12	none (no result: DAX1 inh-1, GAA850 FXN act)
Cc1ccc(NC(=O)/C(Cl)=C\c2ccccc2)cc1	hcDAF12 agonist 6.4, ssDAF-12 act 1.6, hgDAF12 agonist 17, DAX1 inh-2 6.5 | DAX1 inh confirm 18 | SF1 AF2mut Luc 8.1 | hgDAF12 conf 21 | LXR ag 2 inactive
COc1ccc(N/C=C\C(=O)c2ccc(C)cc2)cc1OC	none
CC(C)N(C(=O)Cn1cc(S(=O)(=O)CC(=O)NCCc2ccccc2)c2ccccc21)C(C)C	none
COc1ccc(CNC(=O)c2ccc(C(C)C)cc2)cc1	hgDAF12 agonist 17.5, DAX1 inh-2 6.8 | DAX1 inh confirm 7.6 | SF1 AF2mut Luc 5.7 | hgDAF12 conf 15.4 | LXR ag 2 inactive
COC(=O)[C@]12C[C@H](CC(=O)N3CCCC3)C(=O)N(Cc3ccc(Cl)cc3Cl)C1=C[C@H](C1CCCC1)O[C@@H]2C	none (no result: DAX1 inh-1, GAA850 FXN act)
C=CCNC(=O)C1CC(=O)N(c2ccc(OCc3ccc(F)cc3)cc2)C1 (stereo not given)	none
CN(C)c1ccc(-c2nc3ccccc3c(=O)[nH]2)cc1	hcDAF12 agonist 10, hgDAF12 agonist 15, DAX1 inh-2 5.0 | DAX1 inh confirm 15 | SF1 AF2mut Luc 4.5 | LXRb hcDAF ctr inactive | hcDAF12 ag 12
COc1cc(OC)cc(C(=O)NCC(=O)OCc2nc3ccccc3s2)c1	hcDAF12 agonist 11, DAX1 inh-1 6.9, ssDAF-12 act 1.8, hgDAF12 agonist 14, DAX1 inh-2 4.8 | DAX1 inh confirm 13 | SF1 AF2mut Luc 7.4 | LXRb hcDAF ctr inactive | hcDAF12 ag 11 | hgDAF12 conf 13 | LXR ag 2 inactive
COC(=O)C(Cc1c[nH]c2ccccc12)NC(=O)c1ccc2nc[nH]c2c1 (stereo not given)	hcDAF12 agonist 8.3, DAX1 inh-1 4.5, ssDAF-12 act 2.1, hgDAF12 agonist 14, DAX1 inh-2 8.7 | DAX1 inh confirm 13 | SF1 AF2mut Luc 6.0 | LXRb hcDAF ctr inactive | hcDAF12 ag 6.9
Cc1ccsc1C(=O)OCc1csc(-c2ccccc2)n1	hcDAF12 agonist 13, ssDAF-12 act 2.7, hgDAF12 agonist 16, DAX1 inh-2 4.7 | DAX1 inh confirm 21 | SF1 AF2mut Luc 14 | LXRb hcDAF ctr inactive | hcDAF12 ag 14
CCCn1cc(CCC(=O)Nc2ccc(Oc3cccnc3)cc2)c2ccccc21	none (no result: DAX1 inh-1, GAA850 FXN act)
COc1ccc(NC(=O)c2oc3ccccc3c2C)cn1	hcDAF12 agonist 11, ssDAF-12 act 1.1, DAX1 inh-2 6.4 | DAX1 inh confirm 6.1 | SF1 AF2mut Luc 6.2 | LXRb hcDAF ctr inactive | hcDAF12 ag 9.8
Cc1ccc(/C=C/c2nc3ccccc3c(=O)[nH]2)cc1	hcDAF12 agonist 8.7, ssDAF-12 act 1.5, hgDAF12 agonist 16.3, DAX1 inh-2 5.8 | DAX1 inh confirm 13.5 | SF1 AF2mut Luc 4.2 | LXRb hcDAF ctr inactive | hcDAF12 ag 9.4 | hgDAF12 conf 17.9 | LXR ag 2 inactive
Cc1nc2ccccc2n1CC(O)COC1CCCCC1 (stereo not given)	none (no result: hcDAF12 agonist, ssDAF-12 act, hgDAF12 agonist, DAX1 inh-2)
